# Experimental data as given in publication PMC7862700, “An all-to-all approach to the identification of sequence-specific readers for epigenetic DNA modifications on cytosine”.
# Legend:
# Experiment in all cases: DAPPL (digital affinity profiling via proximity ligation, sequencing); 10 mM Tris-HCl pH 7.5, 50 mM NaCl, 1 mM DTT, 4% glycerol, room temperature, 30 min; GST-TFs on glutathione beads, 16-mer random dsDNA library, 0.1% formaldehyde crosslink after washing; high values mean tight binding
# Details in all cases: protein: recombinant; tags: N-terminal GST; dsDNA, one strand shown
# FLI1 = molecular target: T1, FLI1 (Homo sapiens, UniProt Q01543 1-452)
# T1 sequence: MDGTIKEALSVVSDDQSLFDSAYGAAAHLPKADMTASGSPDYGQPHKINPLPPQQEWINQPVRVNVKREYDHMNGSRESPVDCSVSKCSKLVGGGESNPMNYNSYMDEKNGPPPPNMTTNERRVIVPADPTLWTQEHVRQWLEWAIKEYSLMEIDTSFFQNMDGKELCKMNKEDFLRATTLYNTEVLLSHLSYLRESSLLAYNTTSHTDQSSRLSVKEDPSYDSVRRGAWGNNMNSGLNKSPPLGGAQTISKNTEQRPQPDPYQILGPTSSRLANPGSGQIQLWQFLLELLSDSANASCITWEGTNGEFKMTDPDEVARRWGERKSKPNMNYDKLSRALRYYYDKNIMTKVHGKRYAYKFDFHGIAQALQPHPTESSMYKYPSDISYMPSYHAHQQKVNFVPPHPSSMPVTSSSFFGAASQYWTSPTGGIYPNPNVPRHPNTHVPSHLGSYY
# Procedure, shortened: (§1)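 Human transcription factors carrying a GST fusion were produced in yeast, bound to glutathione beads, tagged with DNA barcodes and pooled together with a tag-only sample. Each pool was held with 200 nmole of a random double-stranded 16-mer DNA library in Tris/NaCl/DTT/glycerol buffer for 30 min at room temperature, then washed, crosslinked in 0.1% formaldehyde, proximity-ligated with BsaI/T4 ligase (1 h, 37 °C), PCR-amplified and sequenced on an Illumina NextSeq500. Binding signal is the read frequency of each hexamer for a given factor divided by its frequency in the tag-only sample.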
# ELK1 = molecular target: T2, ELK1 (Homo sapiens, UniProt P19419 1-428)
# T2 sequence: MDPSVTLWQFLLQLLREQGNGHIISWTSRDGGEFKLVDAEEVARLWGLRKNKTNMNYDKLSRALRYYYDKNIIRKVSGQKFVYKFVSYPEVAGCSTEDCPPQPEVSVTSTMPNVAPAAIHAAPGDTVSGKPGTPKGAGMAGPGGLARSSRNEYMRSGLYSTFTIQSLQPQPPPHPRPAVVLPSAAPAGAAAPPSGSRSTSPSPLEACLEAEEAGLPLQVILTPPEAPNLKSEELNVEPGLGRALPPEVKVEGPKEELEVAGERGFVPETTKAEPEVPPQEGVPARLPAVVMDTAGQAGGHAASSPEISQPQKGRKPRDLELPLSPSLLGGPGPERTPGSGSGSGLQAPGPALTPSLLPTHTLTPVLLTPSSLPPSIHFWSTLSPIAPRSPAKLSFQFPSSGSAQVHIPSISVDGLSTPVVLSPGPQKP
# Procedure, shortened: as §1
# GABPA = molecular target: T3, GABPA (Homo sapiens, UniProt Q06546 1-454)
# T3 sequence: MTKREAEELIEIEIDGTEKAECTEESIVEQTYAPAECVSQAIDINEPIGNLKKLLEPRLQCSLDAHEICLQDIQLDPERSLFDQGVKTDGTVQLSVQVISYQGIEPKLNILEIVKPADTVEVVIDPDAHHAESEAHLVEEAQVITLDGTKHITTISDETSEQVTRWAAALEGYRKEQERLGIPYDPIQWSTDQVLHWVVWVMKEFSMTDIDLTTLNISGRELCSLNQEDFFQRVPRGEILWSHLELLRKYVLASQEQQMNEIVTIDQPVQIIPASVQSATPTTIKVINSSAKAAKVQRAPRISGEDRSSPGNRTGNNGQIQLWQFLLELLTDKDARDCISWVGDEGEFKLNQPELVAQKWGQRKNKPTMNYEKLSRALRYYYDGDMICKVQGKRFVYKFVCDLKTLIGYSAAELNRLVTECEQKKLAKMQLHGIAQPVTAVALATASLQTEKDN
# Procedure, shortened: as §1
# ERG = molecular target: T4, ERG (Homo sapiens, UniProt P11308 1-479)
# T4 sequence: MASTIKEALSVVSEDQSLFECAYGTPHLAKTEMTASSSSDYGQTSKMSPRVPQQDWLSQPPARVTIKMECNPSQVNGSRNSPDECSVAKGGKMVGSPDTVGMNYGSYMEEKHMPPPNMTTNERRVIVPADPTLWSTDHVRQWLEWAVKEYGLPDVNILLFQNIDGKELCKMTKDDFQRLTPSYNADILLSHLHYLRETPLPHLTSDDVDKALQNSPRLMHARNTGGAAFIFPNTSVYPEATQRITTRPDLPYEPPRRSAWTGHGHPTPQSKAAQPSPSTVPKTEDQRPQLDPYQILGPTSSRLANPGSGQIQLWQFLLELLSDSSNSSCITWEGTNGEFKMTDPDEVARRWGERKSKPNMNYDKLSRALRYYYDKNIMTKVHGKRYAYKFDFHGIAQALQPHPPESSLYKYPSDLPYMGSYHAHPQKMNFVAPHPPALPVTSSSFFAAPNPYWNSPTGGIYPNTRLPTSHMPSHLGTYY
# Procedure, shortened: as §1
# ELF1 = ELF1 (Homo sapiens, UniProt P32519 1-619)
# Procedure, shortened: as §1
# EHF = molecular target: T5, EHF (Homo sapiens, UniProt Q9NZC4 1-300)
# T5 sequence: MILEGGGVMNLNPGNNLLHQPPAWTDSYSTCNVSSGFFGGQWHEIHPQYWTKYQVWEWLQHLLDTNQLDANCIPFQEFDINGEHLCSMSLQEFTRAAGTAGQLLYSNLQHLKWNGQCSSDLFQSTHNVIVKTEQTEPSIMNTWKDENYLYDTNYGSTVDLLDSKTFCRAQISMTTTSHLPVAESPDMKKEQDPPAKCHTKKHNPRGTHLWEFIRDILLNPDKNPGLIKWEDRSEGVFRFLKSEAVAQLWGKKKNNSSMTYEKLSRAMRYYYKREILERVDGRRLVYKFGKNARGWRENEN
# Procedure, shortened: as §1
# SPI1 = SPI1 (Homo sapiens, UniProt P17947 1-270)
# Procedure, shortened: as §1
# FEV = molecular target: T6, FEV (Homo sapiens, UniProt Q99581 1-238)
# T6 sequence: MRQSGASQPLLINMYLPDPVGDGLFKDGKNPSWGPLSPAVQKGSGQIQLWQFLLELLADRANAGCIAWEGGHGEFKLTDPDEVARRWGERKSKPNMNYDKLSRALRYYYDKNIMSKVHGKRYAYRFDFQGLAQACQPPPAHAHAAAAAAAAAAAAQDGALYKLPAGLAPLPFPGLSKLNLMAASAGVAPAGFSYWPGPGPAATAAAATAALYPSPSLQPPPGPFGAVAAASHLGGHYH
# Procedure, shortened: as §1
# ETV5 = ETV5 (Homo sapiens, UniProt P41161 1-510)
# Procedure, shortened: as §1
# SPIC = molecular target: T7, SPIC (Homo sapiens, UniProt Q8N5J4 1-248)
# T7 sequence: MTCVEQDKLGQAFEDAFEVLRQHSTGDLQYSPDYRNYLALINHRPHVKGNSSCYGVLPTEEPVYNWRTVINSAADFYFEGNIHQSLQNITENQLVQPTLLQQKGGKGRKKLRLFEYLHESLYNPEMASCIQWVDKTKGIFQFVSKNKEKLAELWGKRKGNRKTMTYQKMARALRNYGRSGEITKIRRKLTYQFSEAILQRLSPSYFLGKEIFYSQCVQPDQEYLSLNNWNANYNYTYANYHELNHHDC
# Procedure, shortened: as §1
# ETV3L = molecular target: T8, ETV3L (Homo sapiens, UniProt Q6ZN32 1-361)
# T8 sequence: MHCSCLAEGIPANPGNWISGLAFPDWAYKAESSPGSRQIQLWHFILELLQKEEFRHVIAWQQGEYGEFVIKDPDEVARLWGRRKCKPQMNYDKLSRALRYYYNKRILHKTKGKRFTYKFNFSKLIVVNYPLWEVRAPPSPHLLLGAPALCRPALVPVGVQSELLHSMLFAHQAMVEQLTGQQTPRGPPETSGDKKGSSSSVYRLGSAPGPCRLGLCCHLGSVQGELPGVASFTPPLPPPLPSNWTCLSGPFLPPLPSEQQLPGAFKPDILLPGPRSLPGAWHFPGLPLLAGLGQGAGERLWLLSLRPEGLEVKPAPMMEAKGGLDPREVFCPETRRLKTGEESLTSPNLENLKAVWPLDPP
# Procedure, shortened: as §1
# ETS2 = molecular target: T9, ETS2 (Homo sapiens, UniProt P15036 1-469)
# T9 sequence: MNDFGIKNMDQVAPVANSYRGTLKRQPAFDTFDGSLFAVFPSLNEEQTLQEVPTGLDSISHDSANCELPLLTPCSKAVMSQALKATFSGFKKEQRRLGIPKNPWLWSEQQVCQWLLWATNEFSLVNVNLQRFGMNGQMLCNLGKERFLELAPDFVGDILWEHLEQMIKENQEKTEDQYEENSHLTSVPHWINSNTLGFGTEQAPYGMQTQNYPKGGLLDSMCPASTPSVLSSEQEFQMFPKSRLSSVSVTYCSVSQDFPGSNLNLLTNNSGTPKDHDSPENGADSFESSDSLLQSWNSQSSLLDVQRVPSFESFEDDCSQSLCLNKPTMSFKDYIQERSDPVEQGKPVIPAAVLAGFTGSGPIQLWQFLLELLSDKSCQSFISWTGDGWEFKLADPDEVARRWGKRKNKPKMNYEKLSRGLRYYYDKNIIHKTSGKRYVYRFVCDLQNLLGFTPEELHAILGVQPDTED
# Procedure, shortened: as §1
# SPDEF = molecular target: T10, SPDEF (Homo sapiens, UniProt O95238 1-335)
# T10 sequence: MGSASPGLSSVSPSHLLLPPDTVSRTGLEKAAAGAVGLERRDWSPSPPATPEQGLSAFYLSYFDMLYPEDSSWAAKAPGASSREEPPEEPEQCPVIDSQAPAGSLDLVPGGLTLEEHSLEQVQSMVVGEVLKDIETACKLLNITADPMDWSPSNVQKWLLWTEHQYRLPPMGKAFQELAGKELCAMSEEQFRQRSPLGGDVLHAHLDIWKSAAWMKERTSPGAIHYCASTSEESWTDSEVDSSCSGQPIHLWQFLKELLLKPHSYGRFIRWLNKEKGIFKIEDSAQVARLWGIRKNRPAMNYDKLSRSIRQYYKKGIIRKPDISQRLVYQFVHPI
# Procedure, shortened: as §1
# ETV3 = molecular target: T11, ETV3 (Homo sapiens, UniProt P41162-2 1-143)
# T11 sequence: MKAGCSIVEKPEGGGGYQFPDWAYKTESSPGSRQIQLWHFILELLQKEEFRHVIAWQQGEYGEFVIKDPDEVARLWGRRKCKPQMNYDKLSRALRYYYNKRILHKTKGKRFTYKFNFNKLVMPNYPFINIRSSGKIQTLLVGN
# Procedure, shortened: as §1
# Chain of ETV5 (P41161 whole entry): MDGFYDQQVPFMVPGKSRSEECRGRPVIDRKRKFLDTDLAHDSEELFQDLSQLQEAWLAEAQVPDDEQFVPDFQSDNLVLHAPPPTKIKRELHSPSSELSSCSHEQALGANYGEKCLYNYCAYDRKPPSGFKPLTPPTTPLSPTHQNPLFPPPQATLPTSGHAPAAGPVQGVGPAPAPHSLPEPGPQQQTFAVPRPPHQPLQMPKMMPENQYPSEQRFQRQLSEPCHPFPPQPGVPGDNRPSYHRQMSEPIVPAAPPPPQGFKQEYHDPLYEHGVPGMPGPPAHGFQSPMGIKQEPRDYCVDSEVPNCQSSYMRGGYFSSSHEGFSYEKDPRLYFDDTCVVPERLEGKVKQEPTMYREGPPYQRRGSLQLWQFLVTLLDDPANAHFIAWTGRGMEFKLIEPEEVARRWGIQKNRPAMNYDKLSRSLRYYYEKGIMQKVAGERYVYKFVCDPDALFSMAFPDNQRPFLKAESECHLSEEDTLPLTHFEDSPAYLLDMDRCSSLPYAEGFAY
# Chain of ELF1 (P32519 whole entry): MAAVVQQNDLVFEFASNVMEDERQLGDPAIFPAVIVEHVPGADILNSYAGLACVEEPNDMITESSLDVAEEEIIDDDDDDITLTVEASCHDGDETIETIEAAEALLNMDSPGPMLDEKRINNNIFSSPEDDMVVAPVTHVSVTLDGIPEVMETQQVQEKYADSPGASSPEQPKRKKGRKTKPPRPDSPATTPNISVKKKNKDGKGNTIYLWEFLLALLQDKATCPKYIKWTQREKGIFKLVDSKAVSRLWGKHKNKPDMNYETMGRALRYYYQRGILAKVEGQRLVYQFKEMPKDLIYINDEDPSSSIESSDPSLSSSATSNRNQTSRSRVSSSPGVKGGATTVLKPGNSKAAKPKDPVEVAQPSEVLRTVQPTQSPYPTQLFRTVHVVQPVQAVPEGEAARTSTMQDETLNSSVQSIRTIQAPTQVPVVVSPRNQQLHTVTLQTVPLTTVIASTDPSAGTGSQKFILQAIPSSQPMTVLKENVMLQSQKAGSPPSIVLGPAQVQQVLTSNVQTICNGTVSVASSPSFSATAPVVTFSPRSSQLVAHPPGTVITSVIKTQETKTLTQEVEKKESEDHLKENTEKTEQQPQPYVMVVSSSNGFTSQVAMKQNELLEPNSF
sequence,measurement,setting,value
ACTAGG,binding signal,FLI1,"1.03 fold enrichment (6-mer frequency, TF over GST control)"
same,binding signal,ELK1,"1.1 fold enrichment (6-mer frequency, TF over GST control)"
same,binding signal,GABPA,"1.09 fold enrichment (6-mer frequency, TF over GST control)"
same,binding signal,ERG,"1.03 fold enrichment (6-mer frequency, TF over GST control)"
same,binding signal,ELF1,"1.08 fold enrichment (6-mer frequency, TF over GST control)"
same,binding signal,EHF,"1.04 fold enrichment (6-mer frequency, TF over GST control)"
same,binding signal,SPI1,"1.07 fold enrichment (6-mer frequency, TF over GST control)"
same,binding signal,FEV,"1.02 fold enrichment (6-mer frequency, TF over GST control)"
same,binding signal,ETV5,"1.03 fold enrichment (6-mer frequency, TF over GST control)"
same,binding signal,SPIC,"1.21 fold enrichment (6-mer frequency, TF over GST control)"
same,binding signal,ETV3L,"1.04 fold enrichment (6-mer frequency, TF over GST control)"
same,binding signal,ETS2,"1.08 fold enrichment (6-mer frequency, TF over GST control)"
same,binding signal,SPDEF,"1.1 fold enrichment (6-mer frequency, TF over GST control)"
same,binding signal,ETV3,"1.03 fold enrichment (6-mer frequency, TF over GST control)"
